Assay results from PubChem BioAssay (NCATS).
Records with an inconclusive call do not appear. Active and inactive are the calls of the source. Calls follow the shape of the dose curve; as a rule, active = well fitted cell-killing curve with a large enough effect; inconclusive = small, poorly fitted or top-dose-only effect, or effect the other way; inactive = flat fitted curve, though single readings scatter.

Assay: S16 Schwann cell viability assay (CellTiter-Glo assay) (AID 624031); also: nearly all actives have a fitted effect of over 70% in size;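 as to activity change, negative = cytotoxicity: cellular ATP luminescence as a viability measure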
Settings: S16 rat Schwann cells viability, 24 h; series mostly up to 57.5 µM; activity change, negative = cytotoxicity: at the top concentration
Excerpt: Charcot-Marie-Tooth-Association [CMTA]
National Center for Advancing Translational Sciences [NCATS]
Charcot-Marie-Tooth (CMT) disease was first characterized by Jean-Martin Charcot and Pierre Marie in France and, independently, by Howard Henry Tooth in England in 1886. CMT is one of the most common inherited neurological diseases, affecting approximately 1 in 2,500 Americans. […] The most prevalent type of CMT is known as CMT1A and caused by a duplication of the PMP22 gene which leads to over-expression of this protein. PMP22 is a glycosylated intrinsic membrane protein accounting for 2-5% of the myelin protein content, and its over-expression results in demyelination and subsequently axonal loss.
A pair of cellular transcription-based assays was developed in the S16 rat Schwann cell lines (Hai, M., et al., 2002) stably transfected with orthogonal reporters - firefly luciferase (Fluc) and beta-lactamase (beta-Lac) - whose expression is driven by an intronic regulatory element of the PMP22 gene (Jones, E.A., et al., 2011) to recapitulate endogenous expression of PMP22. A comprehensive library of approved drugs, the NCGC Pharmaceutical Collection (Huang, R., et al., 2011), was screened in the cross-validating platform of the orthogonal reporter assays to identify drug modulators inhibitory towards PMP22 expression.
A set of counter-screens was devised to address non-specific activity of the library. An ATP-dependent CellTiter-Glo assay (developed by Promega Corp) was utilized to control cell viability. In addition, biochemical Fluc enzyme assay was performed to assess direct inhibition of the Fluc enzymatic activity.
Hai, M., Muja, N., DeVries, G.H., Quarles, R.H. and Patel, P.I. Comparative analysis of Schwann cell lines as model systems for myelin gene transcription studies. J Neurosci Res, 2002. 69(4): pp 497-508
Huang, R., Southall, N., Wang, Y., Yasgar A., Shinn P., Jadhav, A. , Nguyen, D.-T. and Austin, C.P., The NCGC pharmaceutical collection: a comprehensive resource of clinically approved drugs enabling repurposing and chemical genomics. Sci Transl Med, 2011. 3(80): p. 80ps16.
Native S16 cells were seeded in white solid-bottom 1536 well plates at between 500-750 cells/6uL in DMEM medium containing 10% FBS, w/o phenol red. After overnight incubation at 37 degree Celsius/5% C02, 23 nL of compounds or DMSO were delivered to each well using a pin tool, followed by 24h-incubation at 37 degree Celsius/5% C02. Then one volume of CellTiter-Glo assay reagent (Promega) was added to each well for cell viability measured by a ViewLux plate reader (PerkinElmer). The % activity was determined by normalizing to the average readings from wells containing no cells relative to DMSO-treated cells (0% Activity). The concentration-effect curves were then classified based on curve quality (r2), response magnitude and degree of measured activity.
Potency is read from the fitted curve at half-maximal effect.

SMILES | activity change, negative = cytotoxicity | Potency
CC(/C=C/C=C(\C)C(=O)O[C@@H]1O[C@H](CO[C@@H]2O[C@H](CO)[C@@H](O)[C@H](O)[C@H]2O)[C@@H](O)[C@H](O)[C@H]1O)=C\C=C\C=C(C)\C=C\C=C(/C)C(=O)O[C@@H]1O[C@H](CO[C@@H]2O[C@H](CO)[C@@H](O)[C@H](O)[C@H]2O)[C@@H](O)[C@H](O)[C@H]1O | -3.46% (inactive) | 
O=C(O)Cc1cc(I)c(Oc2ccc(O)c(I)c2)c(I)c1 | 6.9% [at 25.7 µM] (inactive) | 
OCCOCCOCCO | 7.14% (inactive) | 
Cc1cc(-c2ccc(N=Nc3c(S(=O)(=O)O)cc4cc(S(=O)(=O)O)cc(N)c4c3O)c(C)c2)ccc1N=Nc1c(S(=O)(=O)O)cc2cc(S(=O)(=O)O)cc(N)c2c1O |  | 12.8 µM (active)
COc1ccc2c(c1)OC(C)(C)C(c1ccccc1)C2c1ccc(OCCN2CCCC2)cc1 (stereo not given) |  | 32.2 µM (active)
C[C@H](CCC(=O)O)[C@H]1CC[C@H]2[C@@H]3CC[C@@H]4C[C@H](O)CC[C@]4(C)[C@H]3C[C@H](O)[C@]12C | 0.287% (inactive) | 
CCOC(=S)SSC(=S)OCC | 0% (inactive) | 
N=C(N)n1cccn1 | 2.85% (inactive) | 
CCN(CC)CCOC(=O)c1cccnc1 | -0.433% (inactive) | 
Nc1ncnc2c1ncn2CCOCP(=O)(O)O | -9.19% (inactive) | 
Cc1cc(C(=O)NCCc2ccc(S(=O)(=O)NC(=O)NN3CCCCCC3)cc2)no1 | 0% (inactive) | 
O=C(O)/C=C/c1ccccc1 | 4.23% (inactive) | 
O=S(=O)(O)CC(S)CS (stereo not given) | 0% (inactive) | 
COc1cc2c(cc1OC)[C@@H](Cc1cc(OC)c(OC)c(OC)c1)[N+](C)(CCCOC(=O)CC/C=C/CCC(=O)OCCC[N+]1(C)CCc3cc(OC)c(OC)cc3[C@H]1Cc1cc(OC)c(OC)c(OC)c1)CC2 (stereo not given in full) | 4.49% (inactive) | 
O=C(O)CCC/C=C\C[C@@H]1[C@@H](/C=C/[C@@H](O)COc2cccc(C(F)(F)F)c2)[C@H](O)C[C@@H]1O | -3.38% (inactive) | 
CC(=O)Nc1ccc(NC(=S)NC(=O)c2ccc(C(C)(C)C)cc2)cc1 | -19.6% (inactive) | 
Cc1ccc(S(=O)(=O)O)cc1C | 0.371% (inactive) | 
CN1CCC(OC(=O)C(Oc2ccc(Cl)cc2)Oc2ccc(Cl)cc2)CC1 | -3.79% (inactive) | 
O=C(c1cc2ccccc2o1)N1CCN(Cc2ccccc2)CC1 | -24.3% (inactive) | 
CC[C@H]1OC(=O)[C@H](C)[C@@H](O[C@H]2C[C@@](C)(OC)[C@@H](O)[C@H](C)O2)[C@H](C)[C@@H](O[C@@H]2O[C@H](C)C[C@H](N(C)C)[C@H]2O)[C@](C)(O)C[C@@H](C)CN(C)[C@H](C)[C@@H](O)[C@]1(C)O | 8.43% (inactive) | 

SMILES | activity change, negative = cytotoxicity | Potency
OC[C@H]1O[C@@](CO)(O[C@H]2O[C@H](CO)[C@@H](O)[C@H](O)[C@H]2O)[C@@H](O)[C@@H]1O | 0% (inactive) | 
CC(C)O | 0.372% (inactive) | 
C=CCN1CCCC1CNC(=O)c1cc(S(N)(=O)=O)cc(OC)c1OC (stereo not given) | -20.9% (inactive) | 
OCl | 0.683% (inactive) | 
COc1ccc2c(=O)c(C)c(-c3ccccc3)oc2c1CN(C)C | 0% (inactive) | 
CC1C(=O)CC2C3(C)CCC2(C(C)C(=O)O)C(=O)C13 (stereo not given) | -8.82% (inactive) | 
CC12CCC(C[N+](C)(CCC[N+](C)(C)C)C1)C2(C)C (stereo not given) | -18.7% (inactive) | 
c1ccc(-n2cnnn2)cc1 | -0.758% (inactive) | 
Cc1ncc(C[n+]2csc(CCOP(=O)(O)O)c2C)c(N)n1 | -9.94% (inactive) | 
FC(F)(F)C(F)(F)C(F)(F)C(F)(F)C(F)(F)C(F)(F)F | 1.65% (inactive) | 
Nc1nc(=O)n([C@@H]2CS[C@H](CO)O2)cc1F | -4.08% (inactive) | 
O=P(O)(O)CP(=O)(O)O | -5.51% (inactive) | 
C=CC(=O)O | 7.32% (inactive) | 
CCCCC/C=C\C/C=C\C/C=C\CCCCC(=O)O | 1.71% (inactive) | 
COC(=O)CCC[N+](C)(C)C | -1.98% (inactive) | 
OCc1ccccc1 | 10.3% (inactive) | 
COC(=O)[C@@H](N)CS | 9.1% (inactive) | 
OC1OC[C@@H](O)[C@H](O)[C@@H]1O (stereo not given in full) | -3.36% (inactive) | 
C=CCCCCCCCCC(=O)OC | 0.869% (inactive) | 
COc1ccc2nc(NC(=O)Nc3ccccc3)sc2c1 | -4.41% (inactive) | 
